We go through 17 molecules from PubChem BioAssay.

Molecules are shown by their SMILES.

Chain of PEG-3 (Q6IN02 whole entry, looked up): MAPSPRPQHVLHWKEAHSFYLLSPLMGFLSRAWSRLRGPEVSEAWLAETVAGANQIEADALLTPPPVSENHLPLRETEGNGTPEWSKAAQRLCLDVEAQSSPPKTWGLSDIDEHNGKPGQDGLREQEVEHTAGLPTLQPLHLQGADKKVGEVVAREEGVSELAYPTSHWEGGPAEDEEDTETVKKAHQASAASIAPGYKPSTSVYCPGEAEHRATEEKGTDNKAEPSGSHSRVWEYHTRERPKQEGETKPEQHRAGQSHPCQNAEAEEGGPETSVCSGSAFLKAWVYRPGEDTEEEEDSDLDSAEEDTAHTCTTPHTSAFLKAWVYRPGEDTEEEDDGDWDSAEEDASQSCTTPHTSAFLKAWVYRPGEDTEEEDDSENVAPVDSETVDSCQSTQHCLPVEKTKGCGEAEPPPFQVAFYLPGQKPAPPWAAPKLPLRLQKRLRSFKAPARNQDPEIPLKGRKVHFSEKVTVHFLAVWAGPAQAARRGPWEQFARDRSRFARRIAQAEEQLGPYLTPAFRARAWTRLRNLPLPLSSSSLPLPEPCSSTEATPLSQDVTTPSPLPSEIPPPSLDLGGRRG

This assay addresses PEG-3 (UniProt Q6IN02). The assay can be described thus: inhibition of PEG-3 promoter-driven reporter – cell-based, HeLa, luciferase, CREF/GAPDH counter-screen panel, dose response (AID 624167). The conditions noted are these: CREF/GAPDH counter-screens; HeLa PEG-Prom luciferase reporter, overnight, run 1, dose range 1, at 100 µM (top of the series) unless noted. For orientation: The purpose of a counterscreen is to sort out artefacts and off-target activity.
What is called inhibition is the drop in the measured response relative to a control, in per cent. On to `O/N=C(\c1ccc(Cl)cc1Cl)c1ncc(C(F)(F)F)cc1Cl`, for which the inhibition was 86%.
Under `CC(C)CC(N)c1csc(Nc2ccc(C(=O)c3ccccc3)cc2)n1` (configuration not stated) stands 102%; under `CC(C)c1ccc(/C=N/Nc2ccc(C(=O)O)cc2)cc1`, 89.9%.
With `CCOc1ccc(Nc2c3ccccc3nc3ccccc23)cc1`, the inhibition was found to be 97.9%.
As to `CSc1ccc2c(c1)C(N1CCN(C)CC1)Cc1ccccc1S2` (configuration not stated), the inhibition amounted to 102%.
`CC1(C)CC(NCCN2CCN(C3=CC(=C(C#N)C#N)CC(C)(C)C3)CC2)=CC(=C(C#N)C#N)C1`: the inhibition worked out at 19.6%.
In the case of `COc1ccc(C23CC4CC(CC(C4)C2)C3)cc1C(=O)NCCN(C)C`, the inhibition is 101%.
As for `Cc1cccc(CN2C(=O)/C(=C\c3ccc(C(=O)NCCN4CCOCC4)cc3)Sc3ccccc32)c1`, the inhibition is 102%.
`CCCN(CC(=O)Nc1cc(Cl)cc(Cl)c1)CC(=O)Nc1ccc(F)c(F)c1F`: the inhibition was 101%.
Consider `CCCCCCSc1cc(-c2nc3ccc(C)cn3c2NCCCC)ccc1OC`, for which the inhibition came out at 98.7%.
For `CN(C)CCNc1ccc2ncn3c4ccc(O)cc4c(=O)c1c23`, the inhibition worked out at 101%.
Consider `CC(C)N1CCc2c(sc(NC(=O)c3cc4cc([N+](=O)[O-])ccc4s3)c2C(N)=O)C1`, for which the inhibition came out at 98.8%.
For the molecule `COc1cccc(N2CCN(CC(=O)Nc3ccccc3C(=O)NCc3ccccc3)CC2)c1`, the inhibition worked out at 56.8%.
As for `COc1cc(N=Nc2c(O)c3ccccc3[nH]c2=O)c(OC)cc1N=Nc1ccccc1`, the inhibition is -11.2%.
For `COc1ccc(-c2cc(-c3ccc(F)cc3)nc(N3CCN(C)CC3)n2)cc1`, the inhibition was determined as 25.8%.
On to `Cc1ccc(-c2nnc(N3CCN(c4ccccn4)CC3)c3ccccc23)cc1`, for which the inhibition stood at 98%.
As for `COc1cc(/C=C2\SC(=S)N(CCC(=O)N3CCCCC3)C2=O)cc(OC)c1OC`, the inhibition is 98.1%.
